{
  "source": "PubChem BioAssay (Tox21)",
  "note": "Inconclusive results are not listed. Activity calls are given as the source filed them. The call rests on the fitted dose curve; in most records, active means well fitted cell-killing curve with a large enough effect in the repeat runs; inconclusive means weak or mixed curves, or effect the other way; inactive means flat fitted curve, though single readings scatter. On the % scale 0 is the no-effect control and ±100 the full control effect; potency means the concentration at half of the fitted maximal effect.",
  "data": [
    {"assay": "cAMP Responsive Elements (CRE) small molecule antagonists, cell-based qHTS assay: qHTS cell viability counter screen (AID 2060913); further: nearly all actives have a fitted effect of over 40% in size", "conditions": "CRE-bla HEK293T viability, CellTiter-Glo luminescence, 5 h; series mostly up to 92.4 µM; viability change, negative = cytotoxic: at the top concentration", "in_short": "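Viability of NKH477-stimulated (0.25 uM final) CRE-bla HEK293T cells is measured by CellTiter-Glo luminescence following 3 hrs compound exposure at 37 C.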", "values": [
      {"smiles": "NS(=O)(=O)c1cc2c(cc1Cl)NC(CSCc1ccccc1)=NS2(=O)=O", "viability change, negative = cytotoxic": "-0.245% [at 42.5 µM] (inactive)"},
      {"smiles": "CCN1CCC[C@H]1CNC(=O)c1c(OC)ccc(Br)c1OC", "viability change, negative = cytotoxic": "4.39% [at 42.5 µM] (inactive)"},
      {"smiles": "O=C(O)CCSSCCC(=O)O", "viability change, negative = cytotoxic": "-1.69% (inactive)"},
      {"smiles": "CC(C)=CCCC(C)CC=O", "note": "(stereo not given)", "viability change, negative = cytotoxic": "-0.177% (inactive)"},
      {"smiles": "CCCCCc1ccc(O)cc1", "viability change, negative = cytotoxic": "-12.5% (inactive)"},
      {"smiles": "O=C(OCCN1CCOCC1)c1cccnc1Nc1cccc(C(F)(F)F)c1", "viability change, negative = cytotoxic": "-1.36% [at 42.5 µM] (inactive)"},
      {"smiles": "CN(C)CCCN1c2ccccc2Sc2ccc(C(F)(F)F)cc21", "viability change, negative = cytotoxic": "-19% [at 42.5 µM] (inactive)"},
      {"smiles": "ClC(Cl)(Br)Br", "viability change, negative = cytotoxic": "1.74% (inactive)"},
      {"smiles": "CC(C)C(O)(c1ccc(OC(F)(F)F)cc1)c1cncnc1", "note": "(stereo not given)", "viability change, negative = cytotoxic": "10.9% (inactive)"},
      {"smiles": "C[C@@H](O)[C@H](N)C(=O)O", "viability change, negative = cytotoxic": "-1.62% [at 18.9 µM] (inactive)"},
      {"smiles": "C1CCC2OC2C1", "note": "(stereo not given)", "viability change, negative = cytotoxic": "7.4% (inactive)"},
      {"smiles": "CC/C=C(\\C(=O)N[C@@H]1C(=O)N2C(C(=O)OCOC(=O)C(C)(C)C)=C(COC(N)=O)CS[C@H]12)c1csc(N)n1", "Potency": "inactive"},
      {"smiles": "FC1(F)C(F)(F)C(F)(F)C2(F)C(F)(F)C(F)(F)C(F)(F)C(F)(F)C2(F)C1(F)F", "note": "(stereo not given)", "viability change, negative = cytotoxic": "0.0232% [at 42.5 µM] (inactive)"},
      {"smiles": "CCCC(C)CO", "note": "(stereo not given)", "viability change, negative = cytotoxic": "4.46% (inactive)"},
      {"smiles": "O=C1OC[C@H](Cc2cccc(O)c2)[C@H]1Cc1cccc(O)c1", "viability change, negative = cytotoxic": "0.982% [at 42.5 µM] (inactive)"},
      {"smiles": "Cc1ccc(C(C)NC(=O)[C@@H](NC(=O)OC(C)C)C(C)C)cc1", "note": "(stereo not given in full)", "viability change, negative = cytotoxic": "-0.0054% (inactive)"},
      {"smiles": "CCCCCCOC(=O)c1ccccc1O", "viability change, negative = cytotoxic": "0.807% (inactive)"},
      {"smiles": "O=C(Nc1ccc2c(c1)Cc1ccccc1-2)C(F)(F)F", "viability change, negative = cytotoxic": "-7.05% (inactive)"},
      {"smiles": "CCCCN(CCCC)C(C(N)=O)c1ccc(OC)cc1", "note": "(stereo not given)", "viability change, negative = cytotoxic": "-0.536% [at 42.5 µM] (inactive)"},
      {"smiles": "CCCN(CCC)C(=O)C(CCC(=O)O)NC(=O)c1ccccc1", "note": "(stereo not given)", "viability change, negative = cytotoxic": "0.571% [at 42.5 µM] (inactive)"},
      {"smiles": "NCCOCCN", "viability change, negative = cytotoxic": "0.743% (inactive)"},
      {"smiles": "Cc1cc(O)cc(C)c1Cl", "Potency": "inactive"},
      {"smiles": "O=C1c2c(O)ccc(Nc3ccc(CCO)cc3)c2C(=O)c2c([N+](=O)[O-])ccc(O)c21", "viability change, negative = cytotoxic": "2.22% (inactive)"},
      {"smiles": "O=C(O)c1cc(-c2ccccc2)nc2ccccc12", "Potency": "inactive"},
      {"smiles": "CC1(C)NC(=O)NC1=O", "Potency": "inactive"},
      {"smiles": "FC(F)(F)C(F)(F)C(F)(F)C(F)(F)CCI", "viability change, negative = cytotoxic": "2.31% [at 42.5 µM] (inactive)"},
      {"smiles": "CCC(C)(CN(C)C)OC(=O)c1ccccc1", "note": "(stereo not given)", "viability change, negative = cytotoxic": "-0.727% [at 42.5 µM] (inactive)"},
      {"smiles": "CC(=O)Nc1ccc(C)cc1C", "viability change, negative = cytotoxic": "-0.45% (inactive)"},
      {"smiles": "C=CCOc1nc(OCC=C)nc(OCC=C)n1", "viability change, negative = cytotoxic": "0.127% (inactive)"},
      {"smiles": "Cc1cc(C)cc(O)c1", "Potency": "inactive"},
      {"smiles": "Cc1ccccn1", "viability change, negative = cytotoxic": "1.97% (inactive)"},
      {"smiles": "O=C1NCC2(CCN(CCc3ccccc3)CC2)O1", "viability change, negative = cytotoxic": "0.0738% [at 42.5 µM] (inactive)"},
      {"smiles": "O=S(=O)(O)CCCN1CCOCC1", "viability change, negative = cytotoxic": "-2.16% (inactive)"},
      {"smiles": "NCCNc1cccc2ccccc12", "Potency": "inactive"},
      {"smiles": "CC[C@H]1OC(=O)[C@H](C)[C@@H](O[C@H]2C[C@@](C)(OC)[C@@H](O)[C@H](C)O2)[C@H](C)[C@@H](O[C@@H]2O[C@H](C)C[C@H](N(C)C)[C@H]2O)[C@](C)(O)C[C@@H](C)C(=O)[C@H](C)[C@@H](O)[C@]1(C)O", "viability change, negative = cytotoxic": "4.9% [at 42.5 µM] (inactive)"},
      {"smiles": "CC(C)=CCCC(C)CCO", "note": "(stereo not given)", "Potency": "inactive"},
      {"smiles": "O=C1[C@@H]2[C@H]3CC[C@H](C3)[C@@H]2C(=O)N1CCCCN1CCN(c2ncccn2)CC1", "viability change, negative = cytotoxic": "6.48% [at 42.5 µM] (inactive)"},
      {"smiles": "Oc1cc2ccccc2c2ccccc12", "Potency": "13.7 µM (active)"},
      {"smiles": "CC(=O)OCC(CCn1cnc2cnc(N)nc21)COC(C)=O", "viability change, negative = cytotoxic": "1.39% [at 42.5 µM] (inactive)"},
      {"smiles": "C=COCCOCCOCCOC=C", "viability change, negative = cytotoxic": "-1.6% (inactive)"}
    ]},
    {"assay": "cAMP Responsive Elements (CRE) small molecule agonists, cell-based qHTS assay: qHTS cell viability counter screen (AID 2060914); further: nearly all actives have a fitted effect of over 50% in size", "conditions": "CRE-bla HEK293T viability, CellTiter-Glo luminescence, 5 h; series mostly up to 92.4 µM; activity change, negative = cytotoxicity: at the top concentration", "in_short": "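Cytotoxicity was measured as ATP luminescence (CellTiter-Glo, 30 min at room temperature) in the same wells as the CRE-bla FRET read-out. HEK293T CRE-bla cells had 3 h compound exposure at 37C/5% CO2.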", "values": [
      {"smiles": "NS(=O)(=O)c1cc2c(cc1Cl)NC(CSCc1ccccc1)=NS2(=O)=O", "activity change, negative = cytotoxicity": "12.7% [at 42.5 µM] (inactive)"},
      {"smiles": "CCN1CCC[C@H]1CNC(=O)c1c(OC)ccc(Br)c1OC", "activity change, negative = cytotoxicity": "-6.39% [at 42.5 µM] (inactive)"},
      {"smiles": "O=C(O)CCSSCCC(=O)O", "activity change, negative = cytotoxicity": "13.5% (inactive)"},
      {"smiles": "CC(C)=CCCC(C)CC=O", "note": "(stereo not given)", "activity change, negative = cytotoxicity": "-2.33% (inactive)"},
      {"smiles": "CCCCCc1ccc(O)cc1", "activity change, negative = cytotoxicity": "-13.5% (inactive)"},
      {"smiles": "O=C(OCCN1CCOCC1)c1cccnc1Nc1cccc(C(F)(F)F)c1", "activity change, negative = cytotoxicity": "5.67% [at 42.5 µM] (inactive)"},
      {"smiles": "CN(C)CCCN1c2ccccc2Sc2ccc(C(F)(F)F)cc21", "activity change, negative = cytotoxicity": "2.89% [at 42.5 µM] (inactive)"},
      {"smiles": "ClC(Cl)(Br)Br", "activity change, negative = cytotoxicity": "4.96% (inactive)"},
      {"smiles": "CC(C)C(O)(c1ccc(OC(F)(F)F)cc1)c1cncnc1", "note": "(stereo not given)", "activity change, negative = cytotoxicity": "-5.21% (inactive)"},
      {"smiles": "C[C@@H](O)[C@H](N)C(=O)O", "activity change, negative = cytotoxicity": "-10.8% [at 18.9 µM] (inactive)"},
      {"smiles": "C1CCC2OC2C1", "note": "(stereo not given)", "activity change, negative = cytotoxicity": "1.3% (inactive)"},
      {"smiles": "CC/C=C(\\C(=O)N[C@@H]1C(=O)N2C(C(=O)OCOC(=O)C(C)(C)C)=C(COC(N)=O)CS[C@H]12)c1csc(N)n1", "Potency": "inactive"},
      {"smiles": "FC1(F)C(F)(F)C(F)(F)C2(F)C(F)(F)C(F)(F)C(F)(F)C(F)(F)C2(F)C1(F)F", "note": "(stereo not given)", "activity change, negative = cytotoxicity": "-0.696% [at 42.5 µM] (inactive)"},
      {"smiles": "CCCC(C)CO", "note": "(stereo not given)", "activity change, negative = cytotoxicity": "1.25% (inactive)"},
      {"smiles": "O=C1OC[C@H](Cc2cccc(O)c2)[C@H]1Cc1cccc(O)c1", "activity change, negative = cytotoxicity": "-0.0714% [at 42.5 µM] (inactive)"},
      {"smiles": "Cc1ccc(C(C)NC(=O)[C@@H](NC(=O)OC(C)C)C(C)C)cc1", "note": "(stereo not given in full)", "activity change, negative = cytotoxicity": "4.35% (inactive)"},
      {"smiles": "CCCCCCOC(=O)c1ccccc1O", "activity change, negative = cytotoxicity": "3.96% (inactive)"},
      {"smiles": "O=C(Nc1ccc2c(c1)Cc1ccccc1-2)C(F)(F)F", "activity change, negative = cytotoxicity": "-24.1% (inactive)"},
      {"smiles": "CCCCN(CCCC)C(C(N)=O)c1ccc(OC)cc1", "note": "(stereo not given)", "activity change, negative = cytotoxicity": "-12.9% [at 42.5 µM] (inactive)"},
      {"smiles": "CCCN(CCC)C(=O)C(CCC(=O)O)NC(=O)c1ccccc1", "note": "(stereo not given)", "activity change, negative = cytotoxicity": "1.7% [at 42.5 µM] (inactive)"},
      {"smiles": "NCCOCCN", "activity change, negative = cytotoxicity": "-4.73% (inactive)"},
      {"smiles": "Cc1cc(O)cc(C)c1Cl", "Potency": "inactive"},
      {"smiles": "O=C1c2c(O)ccc(Nc3ccc(CCO)cc3)c2C(=O)c2c([N+](=O)[O-])ccc(O)c21", "activity change, negative = cytotoxicity": "-3.99% (inactive)"},
      {"smiles": "O=C(O)c1cc(-c2ccccc2)nc2ccccc12", "activity change, negative = cytotoxicity": "3.94% [at 42.5 µM] (inactive)"},
      {"smiles": "CC1(C)NC(=O)NC1=O", "Potency": "inactive"},
      {"smiles": "FC(F)(F)C(F)(F)C(F)(F)C(F)(F)CCI", "activity change, negative = cytotoxicity": "-0.634% [at 42.5 µM] (inactive)"},
      {"smiles": "CCC(C)(CN(C)C)OC(=O)c1ccccc1", "note": "(stereo not given)", "activity change, negative = cytotoxicity": "14.8% [at 42.5 µM] (inactive)"},
      {"smiles": "CC(=O)Nc1ccc(C)cc1C", "activity change, negative = cytotoxicity": "-2.78% (inactive)"},
      {"smiles": "C=CCOc1nc(OCC=C)nc(OCC=C)n1", "activity change, negative = cytotoxicity": "-15.6% (inactive)"},
      {"smiles": "Cc1cc(C)cc(O)c1", "Potency": "inactive"},
      {"smiles": "Cc1ccccn1", "activity change, negative = cytotoxicity": "-13.6% (inactive)"},
      {"smiles": "O=C1NCC2(CCN(CCc3ccccc3)CC2)O1", "activity change, negative = cytotoxicity": "2.74% [at 42.5 µM] (inactive)"},
      {"smiles": "O=S(=O)(O)CCCN1CCOCC1", "activity change, negative = cytotoxicity": "1.45% (inactive)"},
      {"smiles": "NCCNc1cccc2ccccc12", "Potency": "inactive"},
      {"smiles": "CC[C@H]1OC(=O)[C@H](C)[C@@H](O[C@H]2C[C@@](C)(OC)[C@@H](O)[C@H](C)O2)[C@H](C)[C@@H](O[C@@H]2O[C@H](C)C[C@H](N(C)C)[C@H]2O)[C@](C)(O)C[C@@H](C)C(=O)[C@H](C)[C@@H](O)[C@]1(C)O", "activity change, negative = cytotoxicity": "-0.662% [at 42.5 µM] (inactive)"},
      {"smiles": "CC(C)=CCCC(C)CCO", "note": "(stereo not given)", "Potency": "inactive"},
      {"smiles": "O=C1[C@@H]2[C@H]3CC[C@H](C3)[C@@H]2C(=O)N1CCCCN1CCN(c2ncccn2)CC1", "activity change, negative = cytotoxicity": "8.31% [at 42.5 µM] (inactive)"},
      {"smiles": "Oc1cc2ccccc2c2ccccc12", "Potency": "13.7 µM (active)"},
      {"smiles": "CC(=O)OCC(CCn1cnc2cnc(N)nc21)COC(C)=O", "activity change, negative = cytotoxicity": "0.393% [at 42.5 µM] (inactive)"},
      {"smiles": "C=COCCOCCOCCOC=C", "activity change, negative = cytotoxicity": "-3.34% (inactive)"}
    ]}
  ]
}
